Assay outcomes from PubChem.
Only some compounds are listed: those with a hit (about 19% of all), similar ones and a draw of the others.
HT1080-NT tox: kills 2HG-producing HT-1080-NT fibrosarcoma cells | HT-1080-NT fibrosarcoma viability, CellTiter-Glo ATP luminescence, 48 h | Potency, µM (top dose mostly 46.1 µM), without a hit: at the highest dose activity, negative = less viability, most hits filed as cytotoxic | 360,000 compounds, 1.6% hits | AID 686970;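 further: NT is the 2HG producing partner of a matched IDH1 knockdown line; potency means the concentration at half of the fitted maximal effect; 0% = DMSO-treated cells and -100% = media-only wells without cells; nearly all actives have a fitted effect of over 55% in size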
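A 48-hour cytotoxicity screen used HT-1080-NT cells plated 2 hours before compound delivery. ATP-based CellTiter-Glo luminescence measured viability, normalized to DMSO and no-cell controls.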
IL1B secr inh: blocks inflammasome-driven IL-1 beta release; THP-1 LPS/ATP IL-1B secretion, AlphaLISA, 16 h; hits give low values; activity change, % at 57.5 µM; 360,000 compounds, 4.7% hits; in the data active means activity change below about -50%; inconclusive means mostly about -30% to -49%
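Secreted IL-1B measured by AlphaLISA bead assay after 16 h compound exposure of THP-1 cells; compounds (final up to 57.5 uM) added 1 h before LPS (250 ng/mL) and ATP (1.25 mM) stimulation; lower signal means less secretion.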
TDP1 cell noCPT: qHTS for Inhibitors of human tyrosyl-DNA phosphodiesterase 1 (TDP1): qHTS in cells in absence of CPT | DT40 Tdp1-/- hTDP1 cells, no CPT, ATP luminescence, 48 h | 420,000 compounds, 15% hits | Potency, µM (top dose mostly 46.2 µM), without a hit: at the highest dose activity change, negative = growth inhibition, usual class: inhibitors; further: potency means the concentration at half of the fitted maximal effect; nearly all actives have a fitted effect of over 55% in size
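Chicken DT40 Tdp1-/- cells stably complemented with human TDP1 were seeded at 400 cells/well with DMSO in place of 20 nM camptothecin. After compound pinning, cells grew at least 48 hr at 37 °C; viability read by CellTiter-Glo luminescence.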
HT1080 IDH1KD tx: kills HT-1080 cells with IDH1 knockdown | Potency, µM (series often up to 46.1 µM), for the others: at the top dose activity, negative = toxicity, actives largely listed as cytotoxic | 360,000 compounds, 2% hits | HT-1080 IDH1 knockdown viability, ATP luminescence, 48 h;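 further: potency means the concentration at half of the fitted maximal effect; 0% = DMSO wells and -100% = cell-free medium wells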
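Luminescent ATP read-out (CellTiter-Glo, 10 min at room temperature) after 48 h compound exposure at 37 °C gave viability of IDH1-knockdown HT-1080 cells. Activity was normalised to DMSO and cell-free wells, then fitted as concentration-response curves.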
TDP1 cell CPT: growth inhibition of DT40 Tdp1-/-;hTDP1 cells with camptothecin (screen for TDP1 inhibitors); AID 686979; 420,000 compounds, 12% hits; Potency, µM (highest dose often 46.2 µM), without a hit: at the top dose activity change, negative = growth inhibition, usual class: inhibitors; chicken DT40 Tdp1-/-;hTDP1 cells + 20 nM CPT, ATP luminescence, 48 h; further: potency means the concentration at half of the fitted maximal effect; nearly all actives have a fitted effect of over 55% in size
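Chicken DT40 Tdp1-/- cells stably complemented with human TDP1 were seeded at 400 cells/well in medium containing 20 nM camptothecin, exposed to pin-transferred compounds, and grown at 37 °C for at least 48 hr. Viability was read as ATP luminescence.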
* = called active by the depositor; ? = inconclusive; . = no result given; [ ] = dose if it differs, or a comment. Unless noted, the call rests on the fitted dose curve; in most records, active means well fitted curve in the direction sought with a large enough effect; inconclusive means small, poorly fitted or top-dose-only effect, or another doubt; inactive means no such curve, though single readings can be large; an effect the other way counts as inactive or inconclusive. Unless noted, on the % scale 0 is the no-effect control and ±100 the full control effect.

SMILES	HT1080-NT tox	IL1B secr inh	TDP1 cell noCPT	HT1080 IDH1KD tx	TDP1 cell CPT
O=C(c1cc(S(=O)(=O)N2CCN(c3ccccc3)CC2)ccc1Cl)N1CCCC(C(F)(F)F)C1 (centres undefined)	-17%	-8	?	-24%	15µM*
COc1ccccc1-c1noc2c1C(=O)N(Cc1cn(C3CCCC3)nn1)CC2	-1%	14	-17%	7%	0%
O=C(CC1Sc2ccccc2NC1=O)NCc1ccccc1 (centres undefined)	8%	16	-1%	6%	-4%
COC(=O)c1ccc(/C=N\NC(=O)c2ccc(C)cc2Cl)cc1	7%	1	-19%	-8%	-21%
CNC(=O)c1ccc(Nc2nnc(-c3ccc(C)c(S(=O)(=O)NCC4CCCO4)c3)c3ccccc23)cc1 (centres undefined)	-21%	?	13µM*	-13%	26µM*
O=[N+]([O-])c1cc(S(=O)(=O)c2ccc(N3CCCCC3)c([N+](=O)[O-])c2)ccc1N1CCCCC1	-3%	-8	21µM*	0%	?
Cc1nc2ccc(NC(=O)N3CCCCC3)cc2nc1C	6%	-6	-19%	11%	-2%
Cc1cnc(C)c(-c2ccc3c(c2)CC(CNC(=O)Cc2c(C)[nH]c4ccccc24)O3)n1 (centres undefined)	.	.	0.92µM*	.	0.52µM*
Cc1c(C(=O)NCCCN2CCOCC2)sc2nc(-c3ccc(F)cc3)cn12	?	-14	?	4%	?
COC(=O)c1cccc(NC(=O)c2ccc(OC)c(Cl)c2)c1	6%	-72*	?	?	3%
COc1ccc(CCC(=O)NCc2ccccc2OC)cc1	-2%	-19	5%	-3%	-14%
COc1ccc(NC(=O)N(C)C[C@@H]2Oc3cc(C#CCN(C)C)ccc3S(=O)(=O)N([C@H](C)CO)C[C@H]2C)cc1	6%	11	-10%	-2%	11%
CN(c1ccc(Cl)cc1)S(=O)(=O)c1nnc(NC(=O)C2CCCCC2)s1	.	.	-21%	.	-11%
CCCCNC(=O)C1=CC(c2ccc3c(c2)OCO3)=NS(=O)(=O)N1C	.	.	-29%	.	0%
CCOc1cc(C(=O)N2CCc3c([nH]c4ccccc34)C2c2ccccc2)cc(OCC)c1OCC (centres undefined)	.	.	5.8µM*	.	6.5µM*
O=C(Oc1ccc2ccccc2c1Br)N1CCCCCC1	-1%	14	21µM*	?	?
CS(=O)(=O)Nc1ccc(N2CCCCC2)c(Cl)c1	-2%	-1	?	-25%	-5%
COc1ccc(-c2cc(=O)oc3c(C)c(OCC(=O)NCCCn4ccnc4)ccc23)cc1	5%	-27	?	4%	?
O=C(Nc1ncc(Br)s1)C(Cc1ccccc1)n1cccc1 (centres undefined)	26µM*	24	?	-26%	?
CCc1cc2c(=O)c(-c3ccc4c(c3)OCCO4)coc2c(CN2CCCCC2C)c1O (centres undefined)	-15%	?	1.5µM*	?	1.8µM*
CCC1NC(=O)c2cc3ccccc3cc2-n2c1nc1cc(C)cc(C)c1c2=O (centres undefined)	-1%	15	4.1µM*	-5%	18µM*
O=C(CC1CC1)Nc1ccc2c(c1)[C@@H]1C[C@H](CC(=O)NC3CCCC3)O[C@@H](CO)[C@@H]1O2	-6%	15	-7%	1%	-5%
CC(=O)c1ccc(N2CCN(CC(=O)Nc3ccccc3C(=O)NC3CC3)CC2)c(F)c1	-3%[9.24 µM]	11	?	-1%	?
CC1CCN(Cc2c(O)ccc3c(=O)c(Oc4ccccc4Cl)c(C(F)(F)F)oc23)CC1	.	.	21µM*	.	?
COc1ccccc1CN1CC(C(=O)N2CCOCC2)CCC1=O (centres undefined)	-2%	-2	18%	8%	-5%
CCCOC(=O)c1ccccc1	.	.	4%	.	13%
O=C(NCCc1ccccc1)c1cnc(Cl)c(Cl)c1	18%	-87*	?	22%	10%
CCOC(=O)CNC(=O)CNC(=O)c1ccc(OCC(C)C)cc1	0%	24	21µM*	6%	?
CC1CCCN(C(=O)c2nn(C)c3c2CS(=O)(=O)c2ccccc2-3)C1 (centres undefined)	1%	2	24%	10%	-8%
Cc1ccccc1/C=C1\C(=O)Nc2ccc(F)cc21	?	5	?	-17%	-24%
